Screening results (PubChem)
Only some compounds are listed: those with a hit (about 4.1% of all), similar ones and a draw of the others.
hgDAF-12 ag: activates the H. glycines DAF-12 receptor ligand-binding domain; HEK293 GAL4-hgDAF12 UAS-luciferase reporter, agonist luminescence; normalized to butyrate control; activation, % at 6.8 µM; 1.8% of 370,000 active;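 active means activation above a cutoff set at the mean of all screened compounds plus 3 SD, cut at about 10% in these data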;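 further: 0% = DMSO wells and 100% = sodium butyrate wells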
hcDAF12 agonist: activators of H. contortus DAF-12 nuclear receptor; 1.4% of 370,000 active; activation, % at 6.8 µM; HEK293 hcDAF-12 lit1-tk-luc reporter, luminescence; 0% DMSO, 100% Δ7-dafachronic acid;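 active means activation above the mean of all tested compounds plus 3 SD, cut at about 5.5% in these data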;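 further: 100% = response to 3 µM Δ7-dafachronic acid high control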
ssDAF-12 act: activators of S. stercoralis DAF-12 nuclear receptor | activation, % at 6.8 µM | 1% of 370,000 active | HEK293 ssDAF-12/GRIP1 lit1-tk-luc reporter, luminescence; % of 3 µM dafachronic acid response | AID 652126;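 active means activation above the mean over all tested compounds plus 3 SD, cut at about 0.9% in these data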;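 further: 0% = DMSO-only wells and 100% = 3 µM delta7-dafachronic acid wells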
DAX1 inh-1: inhibits human nuclear receptor DAX1; P51843; HEK293 Gal4-DAX1 luciferase reporter, luminescence; inhibition, % at 6.75 µM; 0.99% of 340,000 active; AID 504766;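 active means inhibition above the mean over all tested compounds plus 3 SD, cut at about 4.2% in these data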;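 further: 0% = DAX1-transfected cells with DMSO and 100% = empty-vector control cells with DMSO; inhibition shows as a rise in luminescence from relieved DAX1 repression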
Target sequence (P51843 207-470 limits assumed): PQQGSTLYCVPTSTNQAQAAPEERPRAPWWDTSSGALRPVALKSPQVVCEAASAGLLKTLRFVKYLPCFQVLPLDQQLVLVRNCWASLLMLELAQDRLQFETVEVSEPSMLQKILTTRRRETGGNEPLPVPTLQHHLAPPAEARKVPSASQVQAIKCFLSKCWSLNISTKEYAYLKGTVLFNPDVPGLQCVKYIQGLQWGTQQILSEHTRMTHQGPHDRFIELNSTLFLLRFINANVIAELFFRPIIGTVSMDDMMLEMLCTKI
DAX1 inh-2: DAX1 (NR0B1) inhibition, primary screen; 1.1% of 370,000 active; HEK293T StAR-luciferase reporter, SF-1/DAX-1 repression relief; AID 652010; inhibition, % at 6.8 µM;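 active means inhibition above the mean over all tested compounds plus 3 SD, cut at about 3.6% in these data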;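 further: 0% = DAX-1 cells with DMSO and 100% = cells lacking DAX-1 with DMSO; higher inhibition means more luminescence from relief of DAX-1 repression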
Numbers without * were called inactive.

`C=CCn1c(C)cc(C(=O)CSc2nc(N)cc(N)n2)c1C` gave hgDAF-12 ag 4.0, hcDAF12 agonist 3.0, ssDAF-12 act -0.1, DAX1 inh-1 4.6* and DAX1 inh-2 0.2.
Screening CCOC(=O)c1[nH]c2ccccc2c1NC(=O)Nc1ccc(OC)cc1 returned hgDAF-12 ag 1.5, hcDAF12 agonist 4.2, ssDAF-12 act 0.9*, DAX1 inh-1 0.7 and DAX1 inh-2 0.5.
NC(=O)C(=O)N/N=C/c1c[nH]c2ccc(Br)cc12 was read as hgDAF-12 ag -0.1, hcDAF12 agonist -0.3, ssDAF-12 act 0.0, DAX1 inh-1 4.5* and DAX1 inh-2 0.1.
`c1ccc(-c2csc(Nc3ncccn3)n2)cc1` gave hgDAF-12 ag 8.9, hcDAF12 agonist 5.6, ssDAF-12 act -0.5, DAX1 inh-1 2.2 and DAX1 inh-2 2.4.
For CCCC(=O)N1CCC[C@]2(CC[C@@H](CCC(C)=O)O2)C1 the results were hgDAF-12 ag -1.2, hcDAF12 agonist -0.5, ssDAF-12 act -0.8 and DAX1 inh-2 1.8.
`Cc1ccc(OCCSc2nc3ccccc3n2CC(=O)O)cc1` gave hgDAF-12 ag 0.5, hcDAF12 agonist -1.8, ssDAF-12 act -1.1, DAX1 inh-1 -0.3 and DAX1 inh-2 0.2.
Screening CS(=O)(=O)N[C@@H]1C[C@@H]2O[C@H](CO)CC[C@@H]2O[C@@H]1CCc1ccc(-c2ccccc2F)cc1 returned hgDAF-12 ag 1.1, hcDAF12 agonist -1.9, ssDAF-12 act -2.0 and DAX1 inh-2 -0.4.
`C/C(=N\NC(=O)c1ccccc1O)c1ccc(Br)s1` gave hgDAF-12 ag 10.9*, hcDAF12 agonist -0.5, ssDAF-12 act -1.1, DAX1 inh-1 -0.1 and DAX1 inh-2 1.1.
Screening Cc1ccc(NC(=O)[C@@H]2CCCN2S(=O)(=O)c2cccc3cccnc23)c(C)c1 returned hgDAF-12 ag -3.0, hcDAF12 agonist -3.3 and ssDAF-12 act -1.2.
O=C(Nc1ccc2c(c1)OCCO2)c1cccc(C(=O)Nc2ccc3c(c2)OCCO3)c1 was read as hgDAF-12 ag 1.3, hcDAF12 agonist 2.9, ssDAF-12 act -1.1, DAX1 inh-1 -0.9 and DAX1 inh-2 -0.3.
For COc1cccc(NC(=O)CN(C)C(=O)c2cc(S(=O)(=O)N3CCCCC3)ccc2Cl)c1 the results were hgDAF-12 ag -1.6, hcDAF12 agonist -1.6, ssDAF-12 act -0.5, DAX1 inh-1 0.0 and DAX1 inh-2 4.2*.
Screening Cc1ccc(NC(=O)N2CCC(c3nc4ccc(Cl)cc4[nH]3)CC2)cc1F returned hgDAF-12 ag 3.0, hcDAF12 agonist -3.5, ssDAF-12 act -1.9 and DAX1 inh-2 -1.4.
CC(=O)Nc1ccc(S(=O)(=O)N2CCC(c3nc4ccc(C)cc4[nH]3)CC2)cc1 was read as hgDAF-12 ag 0.4, hcDAF12 agonist -0.8, ssDAF-12 act -2.0, DAX1 inh-1 4.4* and DAX1 inh-2 -0.4.
`CC(=O)Nc1ccc(C(=O)COC(=O)c2cccs2)c(F)c1` gave hgDAF-12 ag 10.7*, hcDAF12 agonist 2.1, ssDAF-12 act -0.4, DAX1 inh-1 1.1 and DAX1 inh-2 3.3.
`CCOCc1cc(=O)[nH]c(SC)n1` gave hgDAF-12 ag 0.0, hcDAF12 agonist -2.2, ssDAF-12 act -1.1, DAX1 inh-1 3.2 and DAX1 inh-2 -0.8.
`Cc1ccsc1/C=N/NC(=O)CNC(=O)c1ccccc1` gave hgDAF-12 ag 2.1, hcDAF12 agonist -0.3, ssDAF-12 act -0.5, DAX1 inh-1 -0.1 and DAX1 inh-2 0.0.
For CCOc1cc(/C=N/O)ccc1OCc1ccc(C)cc1 the results were hgDAF-12 ag 1.9, hcDAF12 agonist 0.0, ssDAF-12 act -1.6, DAX1 inh-1 -0.2 and DAX1 inh-2 0.5.
For C=CCn1c(SCC(=O)O)nnc1-c1ccco1 the results were hgDAF-12 ag 0.5, hcDAF12 agonist 0.5, ssDAF-12 act -1.9 and DAX1 inh-2 -0.4.
Screening Clc1ccccc1CSc1cc2c(nn1)-c1ccccc1CC2 returned hgDAF-12 ag 11.1*, hcDAF12 agonist 3.9, ssDAF-12 act 0.0, DAX1 inh-1 0.7 and DAX1 inh-2 1.5.
For Oc1c(Cl)cccc1C=Nc1cc(C(F)(F)F)ccc1N1CCCC1 the results were hgDAF-12 ag 0.0, hcDAF12 agonist 1.5, ssDAF-12 act -0.7, DAX1 inh-1 0.3 and DAX1 inh-2 -0.3.
`COc1ccc(NC(=O)C=C(C)C)cc1Cl` gave hgDAF-12 ag 10.0, hcDAF12 agonist 3.1, ssDAF-12 act -0.6, DAX1 inh-1 0.6 and DAX1 inh-2 4.2*.
COCCn1c(C)cc(C(=O)COC(=O)c2ccc(-n3nc(C)cc3C)cc2)c1C was read as hgDAF-12 ag -2.8, hcDAF12 agonist -0.7, ssDAF-12 act -0.8, DAX1 inh-1 -0.8 and DAX1 inh-2 0.8.
`COc1ccc(C2NC(=O)c3ccccc3N2)cc1OC` (centres undefined) gave hgDAF-12 ag 5.1, hcDAF12 agonist 0.4, ssDAF-12 act -0.6, DAX1 inh-1 0.1 and DAX1 inh-2 1.4.
Cc1ccc(-c2nc3ccccc3o2)cc1NC(=S)NC(=O)c1cccs1 was read as hgDAF-12 ag 11.1*, hcDAF12 agonist 0.8, ssDAF-12 act 0.1, DAX1 inh-1 2.2 and DAX1 inh-2 0.4.
`Cc1nn(-c2ccccc2)c(/N=C/c2ccc(O)cc2)c1-c1ccccc1` gave hgDAF-12 ag 9.4, hcDAF12 agonist 0.6, ssDAF-12 act 1.0*, DAX1 inh-1 0.0 and DAX1 inh-2 -4.6.
CC(C)(C)C1(O)CC(C(F)(F)F)=NN1C(=O)CCCc1ccccc1 (centres undefined) was read as hgDAF-12 ag -0.6, hcDAF12 agonist 0.3, ssDAF-12 act -0.8, DAX1 inh-1 4.6* and DAX1 inh-2 -0.1.
COc1ccc(C)cc1-n1nnnc1SCC1CCCO1 (centres undefined) was read as hgDAF-12 ag -1.1, hcDAF12 agonist 1.7, ssDAF-12 act -0.5, DAX1 inh-1 -1.1 and DAX1 inh-2 -0.7.
For O=C(NC1CCCCC1)C(c1cccnc1)N(C(=O)c1ccc(Cl)nc1)C1CCCCC1 (centres undefined) the results were hgDAF-12 ag 1.1, hcDAF12 agonist -1.4, ssDAF-12 act 1.7*, DAX1 inh-1 0.6 and DAX1 inh-2 -0.8.
For COc1cccc(CNC(=O)c2cccc(NC(=O)C3=C(C)OCCS3)c2)c1 the results were hgDAF-12 ag -4.2, hcDAF12 agonist -0.2, ssDAF-12 act -1.5, DAX1 inh-1 -1.3 and DAX1 inh-2 -0.6.
CCN(CC)c1ccc(C(=S)NCc2ccccc2)cc1 was read as hgDAF-12 ag -1.6, hcDAF12 agonist -2.4, ssDAF-12 act -1.4, DAX1 inh-1 7.3* and DAX1 inh-2 0.4.
For O=C(Nc1ccc(Cl)cc1)OCc1cn(-c2ccc(Cl)cc2)nn1 the results were hgDAF-12 ag 0.3, hcDAF12 agonist 0.7, ssDAF-12 act -1.1, DAX1 inh-1 0.8 and DAX1 inh-2 0.1.
Screening COc1cccc(NC(=O)CSc2nnc(-c3ccc(C)cc3)o2)c1 returned hgDAF-12 ag 11.2*, hcDAF12 agonist 2.9, ssDAF-12 act 0.1, DAX1 inh-1 6.1* and DAX1 inh-2 6.5*.
